In the library only some 7.3% were active in any assay of this set; here they are far more common.
Rab9 prom act: qHTS Assay for Rab9 Promoter Activators; AID 485297, 2010; 2.8% of 320,000 active; Potency, µM (highest dose often 9.22 µM), for inactives: at the highest dose activation, negative = inhibition, hits mostly activators; Huh7 Rab9 promoter-luciferase reporter, luminescence, 24 h; also: % of control where 0% means no effect; nearly all actives have a fitted effect of over 60% in size
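Measured in stably transfected Huh7 cells bearing a Rab9 promoter–luciferase construct: 24 h compound treatment at 37 °C, followed by luminescence detection.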
NPC1 promoter act: qHTS Assay for NPC1 Promoter Activators | Huh7 NPC1 promoter luciferase reporter, 24 h | Potency, µM (top dose mostly 9.22 µM), without a hit: at the top dose activation, hits mostly activators | 2.4% of 320,000 active | AID 485313, 2010; also: % of control where 0% means no effect; nearly all actives have a fitted effect of over 60% in size
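Huh7 cells stably carrying NPC1 promoter–luciferase, plated in Opti-MEM with 10% FBS for 2 h, were exposed to compound in DMSO for 24 h at 37 °C; luciferase reagent was added for 10 min and luminescence read.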
ELG1 genotox: qHTS screen for small molecules that induce genotoxicity in human embryonic kidney (HEK293T) cells expressing luciferase-tagged ELG1 | HEK293T ELG1-luciferase reporter, luminescence, 16 h | Potency, µM (highest dose often 46 µM), for inactives: top-dose activity change, positive = activation, actives largely listed as activators | 1.3% of 330,000 active | AID 504466, 2011; also: % of control where 0% means no effect; nearly all actives have a fitted effect of over 60% in size
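Genotoxic stress is detected as increased luminescence from luciferase-tagged ELG1 in HEK293T cells, measured with ONE-Glo after a 16 hr treatment at 37 °C.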
uPA surface inh: qHTS for Inhibitors of Cell Surface uPA Generation; Potency, µM (top dose mostly 38.3 µM), inactives show at the highest dose activity change, negative = inhibition, most hits filed as inhibitors; cell surface uPA generation assay, qHTS; 0.31% of 330,000 active; active = well fitted inhibition curve with a large enough effect; inconclusive = small, poorly fitted or top-dose-only effect; inactive = no such curve, though single readings can be large or run the other way; tested in mouse RAW 264.7 cells; also: % is scaled to controls: 0 for no effect and ±100 for the full control effect; nearly all actives have a fitted effect of over 55% in size
SMN2 splice up: qHTS Assay for Enhancers of SMN2 Splice Variant Expression | HEK293 SMN2-luciferase splicing reporter, luminescence, 30-36 h | Potency, µM (highest dose often 46.1 µM), without a hit: at the highest dose activity change, positive = activation, most hits filed as activators | 2.8% of 210,000 active; also: % of control where 0% means no effect; nearly all actives have a fitted effect of over 55% in size
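HEK293 cells carry an SMN2 minigene-luciferase reporter in which exon 7 inclusion puts luciferase in frame. Cells were seeded at 2000 cells/well, attached for 10-12 hours, then exposed to compounds for 30-36 hours at 37C before ONE-Glo luminescence.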
FLuc modulator: qHTS profiling assay for firefly luciferase inhibitor/activator using purifed enzyme and Km concentrations of substrates (counterscreen for miR-21 project) | purified FLuc, Km substrates, luminescence inhibition | AID 588342, 2011 | Luciferin 4-monooxygenase (Photinus pyralis), P08659 | Potency, µM (doses to about 57.5 µM), for inactives: at the top dose activity change, negative = inhibition, hits mostly inhibitors | 6.9% of 360,000 active;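 also: plate controls were vehicle for no effect and reference inhibitor for full effect; nearly all actives have a fitted effect of over 55% in size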
Target sequence (P08659 whole entry, looked up): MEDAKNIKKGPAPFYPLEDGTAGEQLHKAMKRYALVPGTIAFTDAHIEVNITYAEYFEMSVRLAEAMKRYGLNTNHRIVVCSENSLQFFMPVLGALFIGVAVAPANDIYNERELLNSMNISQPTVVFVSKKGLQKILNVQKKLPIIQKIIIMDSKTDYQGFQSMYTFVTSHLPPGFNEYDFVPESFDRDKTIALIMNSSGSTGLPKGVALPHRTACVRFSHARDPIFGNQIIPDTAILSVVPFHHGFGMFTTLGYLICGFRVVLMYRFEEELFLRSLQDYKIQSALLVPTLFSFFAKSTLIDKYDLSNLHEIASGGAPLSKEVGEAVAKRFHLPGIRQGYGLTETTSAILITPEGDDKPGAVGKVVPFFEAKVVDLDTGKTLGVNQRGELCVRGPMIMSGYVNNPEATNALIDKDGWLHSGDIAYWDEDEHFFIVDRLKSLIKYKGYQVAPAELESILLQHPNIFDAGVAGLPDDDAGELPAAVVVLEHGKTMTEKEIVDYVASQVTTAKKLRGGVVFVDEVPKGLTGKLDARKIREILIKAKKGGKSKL
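Purified P. pyralis luciferase, 10 nM final, with Km-level 10 uM D-luciferin and 10 uM ATP in 50 mM Tris acetate pH 7.5, 10 mM Mg acetate, 0.01% Tween-20, 0.05% BSA; 6-point qHTS titration about 60 µM downward; luminescence read.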
Active calls of the source: *; ? = inconclusive; . = no result shown. Unless noted, calls follow the shape of the dose curve; as a rule, active = well fitted curve in the direction sought with a large enough effect; inconclusive = small, poorly fitted or top-dose-only effect, or another doubt; inactive = no such curve, though single readings can be large; an effect the other way counts as inactive or inconclusive. Potency is read from the fitted curve at half-maximal effect.

SMILES	Rab9 prom act	NPC1 promoter act	ELG1 genotox	uPA surface inh	SMN2 splice up	FLuc modulator
CCOc1ccc(NC(=O)Nc2ccc3c(c2)CCC3)cc1	16%	25%	14%	-7%	.	-2%
CCOc1ccc(NC(=O)c2ccccc2SC)cc1	?	?	?	0%	.	17µM*
COc1cc(NC(=O)c2nccnc2N)cc(C(=O)Nc2cccc(C(F)(F)F)c2)c1	-6%	-3%	6%	-14%	.	11µM*
N/C(=N\c1nc2ccccc2o1)NC(=O)/C=C/c1ccccc1	-1%	1%	0%	-6%	.	-1%
O=C(Nc1ccccc1)Nc1cccc(C(F)(F)F)c1	?	8%	-7%	0%	4%	?
C=CCN=C1NN=C(c2ccc3c(c2)OCCO3)CS1	0.45µM*	1µM*	0.58µM*	-12%	-27%	0.67µM*
COC(=O)c1ccccc1NC(=O)Nc1cc(C(C)(C)C)on1	0.89µM*	2µM*	16µM*	1%	.	-9%
Cc1ccc(C(=O)N/N=C\c2cccc(OC(=O)c3cccc(F)c3)c2)cn1	-1%	4%	18%	-6%	.	8.5µM*
COc1cc(C)ccc1OCc1cc(C(=O)N2C[C@H]3CC[C@H]2C3)no1	0%	3%	4%	-1%	.	-19%
Cc1ccc(/C=N/NC(=O)c2ccco2)cc1	1.4µM*	1.8µM*	?	-10%	.	3.8µM*
O=C(/C=C/c1ccco1)NC(=S)Nc1cccc(C(=O)O)c1	2.8µM*	4µM*	?	-2%	.	11µM*
COc1cc(CC(=O)NCC2CCCCC2)cc(OC)c1OC	1%	0%	1%	7%	.	-2%
O=C(/C(C=Nc1ccc(Br)cc1)=C(/O)c1ccco1)C(F)(F)F	3.2µM*	?	?	-11%	14µM*	6µM*
CCCCc1ccc(NC(=O)Nc2cccnc2)cc1	?	?	?	-30%	.	6µM*
Cc1cccc(C(=O)NNC2=CC(=O)CC(C)(C)C2)c1O	?	25%	?	0%	.	11µM*
Cc1cccc(Cn2cnc3c(sc4nc(C)cc(C)c43)c2=O)c1	11%	-3%	2%	2%	.	-5%
Cc1cccc(C(=O)NCCc2csc(C)n2)c1	5%	-1%	41%	-12%	1.6µM*	3%
CCOc1ccccc1C1CC(=O)Oc2c1c(=O)n(C)c1ccccc21 (configuration not stated)	.	.	.	.	10%	-12%
COc1cc(OC)cc(C(=O)Nc2cccc(-c3ccc(N4CCOCC4)nn3)c2)c1	?	?	?	-17%	.	1.5µM*
COc1ccc(CN(C(=O)c2cc3ccccc3oc2=O)C2CCS(=O)(=O)C2)cc1 (configuration not stated)	3%	-4%	7%	-3%	-7%	-13%
CCCCCn1nc(C)c(/C=N/NC(=O)c2ccoc2C)c1C	?	?	?	-11%	20µM*	21µM*
CCOc1ccc(C(=O)/C=C/c2ccc(SC)cc2)cc1	-1%	1%	0%	.	-6%	5.4µM*
C=CCn1c(C)cc(C(=O)CSc2nc3ccccc3c(=O)[nH]2)c1C	0.79µM*	?	2.9µM*	8%	-38%	9.5µM*
NC(=O)C1CCN(C(=O)Nc2ccccc2)CC1	.	-1%	0%	4%	3%	0%
COc1ccc(NC(=O)O/N=C/c2ccc(N(C)C)cc2)cc1	19%	17%	7%	2%	.	21µM*
SMILES	Rab9 prom act	NPC1 promoter act	ELG1 genotox	uPA surface inh	SMN2 splice up	FLuc modulator
CCCn1cnc2cc(NCc3cccc(OC)c3)ccc21	?	?	16%	-6%	13µM*	17µM*
COc1ccc(Nc2nc(N)nc(CSc3nnc(C)s3)n2)cc1	?	26%	?	-4%	22µM*	27µM*
Cc1c(C)n(C)c2ccc(C(=O)NCCc3ccc(Cl)cc3)cc12	.	.	.	.	.	-16%
COc1ccc(Cc2nnc(NC(=O)c3ccc(F)cc3)s2)cc1OC	6%	3%	-1%	-12%	.	0%
CSc1ncccc1C(=O)OCC(=O)c1cccs1	-2%	-4%	0%	-11%	5%	19µM*
CCN1CCN(C(=O)c2ccc3c(c2)N(Cc2cc(C)ccc2C)C(=O)c2ccccc2S3=O)CC1 (configuration not stated)	.	.	.	.	6%	-4%
O=C(Nc1cccc(-c2cn3cccnc3n2)c1)c1cc(Br)ccc1Cl	.	.	.	.	.	-4%
O=C(Oc1cccc(F)c1)c1ccc2c(=O)n3c(nc2c1)CCC3	-4%	-1%	3%	2%	.	15µM*
CC1CCC(NC(=O)c2ccc3c(c2)OCO3)CC1 (configuration not stated)	0.45µM*	0.32µM*	0.46µM*	-11%	.	2.7µM*
CCCCC[C@H](O)/C=C/C=C/C/C=C\CCCC(=O)O	.	.	.	.	0%	.
COC(=O)c1ccc2nc(Nc3nc4ccc(F)cc4s3)sc2c1	-21%	-19%	?	1%	-93%	4.8µM*
Cc1ccccc1NC(=O)Nc1ccc(C(F)(F)F)cc1	2.2µM*	23%	1%	2%	.	2.4µM*
Cc1c(C(=O)OCC(C)(C)CN(C)C)oc2ccccc12	-1%	4%	?	0%	7%	19µM*
CCOC(=O)c1ccc(NC(=O)c2sc3nc(N4CCOCC4)c4c(c3c2N)CCCC4)cc1	-4%	-10%	-1%	6%	.	-1%
O=C(NCc1ccccc1)c1cccnc1Sc1ccccc1	-8%	4%	0%	-1%	.	0%
C=CCN=c1scc(-c2ccc(F)cc2)n1/N=C/c1ccccn1	?	24%	22%	-14%	400%	13µM*
CCCCCCCCC1CC(C(=O)Nc2ccccc2)C(=O)O1 (configuration not stated)	.	.	.	-26%	.	.
Brc1ccc(-c2nc3ccccn3c2Nc2ccc3c(c2)OCCO3)o1	.	.	.	.	?	13µM*
Cc1cccc(-c2noc(CN(C(C)C)S(=O)(=O)c3ccc(Br)cc3)n2)c1	.	.	.	.	-18%	-8%
O=S(=O)(Nc1nc2ccccc2nc1NCC1CCCO1)c1ccccc1 (configuration not stated)	-4%	-2%	1%	-3%	.	0%
CC(C)c1ccc(-n2nc3ccc(N)cc3n2)cc1	0.45µM*	0.89µM*	?	-16%	.	0.15µM*
CCc1ccccc1NC(=O)Cn1nnc(C(=O)NCc2ccccc2Cl)c1N	.	.	.	.	.	-4%

Screening results from PubChem.
